From PubChem BioAssay (NCATS) come the findings set out here.

Records with an inconclusive call do not appear. Active and inactive are the calls of the source. Unless noted, calls follow the shape of the dose curve; as a rule, active = well fitted curve in the direction sought with a large enough effect; inconclusive = small, poorly fitted or top-dose-only effect, or another doubt; inactive = no such curve, though single readings can be large; an effect the other way counts as inactive or inconclusive. A value given as a limit tells only on which side of the number the result lay.

In assay [1] the target is Lysosomal acid glucosylceramidase (Homo sapiens) (UniProt P04062). As to the kind of experiment: Glucocerebrosidase-p2 (AID 348; in the data active = potency below about 10 µM; also: potency is read from the fitted curve at half-maximal effect). Conditions: purified GBA, blue fluorogenic substrate, 40 min. The method, boiled down: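 Normal human glucocerebrosidase (0.2 nM) with blue fluorogenic substrate (80 uM final) in citrate/phosphate pH 5.9 with 10mM sodium taurocholate, 0.01% tween-20; 40 min RT, NaOH/glycine stop; fluorescence Ex 365/Em 440; AC50 from a titration from 0.6 nM upwards.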

Assay [2] in a line: AP1 Signaling Pathway (AID 357; active = well fitted curve in either direction with a large enough effect, not every such curve was filed as active;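 also: ME-180 reporter cells stimulated with EGF at its EC50 level; % is scaled to controls: 0 for no effect and ±100 for the full control effect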). Conditions: ME-180 AP-1-bla reporter, EGF-induced, beta-lactamase ratio, 5 h; at 7.69 µM (top of the series) unless noted. The method, boiled down:
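AP-1-bla ME-180 cells, Opti-MEM + 0.5% dialyzed FBS, plated overnight 37 °C. Cpd titration + EC50 EGF, 5 h 37 °C. CCF4 2.5 h RT; ex 405, em 460/530 ratio → %activity, AC50.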

A short description of assay [3]: NFAT Signaling Pathway (AID 444; active = well fitted curve in either direction with a large enough effect, not every such curve was filed as active;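 also: carbachol stimulus at about its EC50 of 1 µM final; % is scaled to controls: 0 for no effect and ±100 for the full control effect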). Conditions: Jurkat NFAT-bla M1, carbachol, beta-lactamase ratio, 5 h; at 7.69 µM (top of the series) unless noted. The method, boiled down:
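Jurkat cells with NFAT-driven β-lactamase reporter and co-expressed M1 receptor, stimulated with carbachol (final 1 uM, ~EC50), compound titration, 5 h at 37 °C. CCF4 loaded 1 h at RT; 460/530 nm ratio gave %activity and AC50.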

The nature of assay [4]: Stat Signaling Pathway (AID 446; active = well fitted curve in either direction with a large enough effect, not every such curve was filed as active;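 also: ME-180 cervical cancer cells given 40 pM IL-6 alongside compound; SIE-controlled beta-lactamase reporter measured as 460/530 nm FRET emission ratio; % is scaled to controls: 0 for no effect and ±100 for the full control effect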). Conditions: ME-180 (cervical carcinoma) SIE beta-lactamase reporter, IL-6 stimulated, 5 h; at 7.69 µM (top of the series) unless noted. The essentials: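 Compound effects on IL-6-induced STAT reporter activity were measured in ME-180 cells. After overnight culture, cells were co-treated with 40 pM IL-6 for 5 hrs before beta-lactamase substrate loading at room temperature.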

Assay [5] deals with Glucocorticoid receptor (Homo sapiens) (UniProt P04150). As to the kind of experiment: GR-GFP Redistribution (AID 450;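 active = compounds whose dose series gives a full or clear partial fitted curve of increased nuclear translocation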; also: potency is read from the fitted curve at half-maximal effect). Conditions: U2OS GR-GFP nuclear translocation, laser cytometry, 2 h.
Assay [6] has the same target. As to the kind of experiment: GR-EFC Redistribution (AID 451; calls by dose curve; also: potency is read from the fitted curve at half-maximal effect). Conditions: CHO-K1 GR-EFC translocation, beta-gal luminescence, 2 h. The essentials: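 CHO-K1 cells expressing nuclear EA and GR-ED fragments of b-gal; compounds titrated up to 46 uM final, 2 h at 37 C. GR nuclear translocation read as complemented b-gal luminescence after 1 h RT detection.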
For assay [7], the target named is Mitogen-activated protein kinase 10 (Mus musculus) (UniProt Q61831). Description: JNK3 AlphaScreen Assay (AID 530; active = well fitted curve in either direction with a large enough effect, not every such curve was filed as active;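 also: kinase came from lysate of stimulated human HepG2 cells; signal reports phosphorylation of biotinylated GST-cJun 1-79 at Ser73 with 10 µM ATP; % is scaled to controls: 0 for no effect and ±100 for the full control effect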). Conditions: JNK3 lysate, c-Jun phosphorylation; series mostly up to 57.1 µM. The method, boiled down: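 Activity was read by AlphaScreen after JNK3-containing HepG2 lysate (cytokine pre-activated) phosphorylated biotinylated GST-cJun with 10 uM ATP at room temperature. Phospho-Ser73 cJun antibody with Protein-A acceptor beads provided detection.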
In general terms: Alpha assays give light when donor and acceptor beads are brought close together.

For assay [8], the target named is 3',5'-cyclic-AMP phosphodiesterase 4B (Homo sapiens) (UniProt Q07343). As to the kind of experiment: qHTS Assay for Inhibitors of PDE-IV (AID 607; active = well fitted activation curve with a large enough effect in the main read-out, with a control signal flat, not every such curve was filed as active; also: % of control where 0% means no effect). Conditions: HEK293 ACTOne CNG channel cells, membrane potential fluorescence; series mostly up to 22.9 µM. The essentials: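 ACTOne HEK293 cells carry a modified cAMP-gated CNG channel and express endogenous PDE4; plated 1000 cells/well, compounds up to 22.9 uM final. Membrane-potential dye fluorescence (ex 535/em 590) was read; parental cells received 10 uM forskolin + 100 uM RO 20-1724.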
(In general: qHTS replaces the single test concentration by a dilution series.)

Assay [9] can be described thus: qHTS Assay for Lipid Storage Modulators (AID 1519; calls by dose curve; also: potency is read from the fitted curve at half-maximal effect). Conditions: Drosophila S3 cells, BODIPY lipid droplet/cell ratio, laser cytometry, cells loaded with oleic acid; for activity change, negative = inhibition: at 57.5 µM (top of the series). The essentials:
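Cells seeded at 5,000 per well were treated with compounds over a concentration series and loaded with oleic acid (400 uM, as added). Lipid droplet fluorescence (488 nm excitation, 500-530 nm channel) was read by laser-scanning cytometry and normalized to 20 uM Triacsin C.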

The target of assay [10] is Dual specificity protein kinase CLK4 (Homo sapiens) (UniProt Q9HAZ1). Description: qHTS Assay for Inhibitors of CDC-like Kinase 4 (Kinase-Glo Assay) (AID 1770). Also: % is scaled to controls: 0 for no effect and ±100 for the full control effect; nearly all actives have a fitted effect of over 65% in size. Conditions: recombinant Clk4, Kinase-Glo ATP depletion luminescence; series mostly up to 66.7 µM. The method, boiled down:
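25 nM Clk4 with 100 uM RS repeat peptide and 1 uM ATP (final) in Tris pH7.5, 10 mM MgCl2, 4.5 h at room temperature. Remaining ATP measured by Kinase-Glo luciferase luminescence.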

For assay [11] the target is unchanged. As to the kind of experiment: qHTS Assay for Inhibitors of CDC-like Kinase 4 (ADP-Glo Assay) (AID 1771). Also: % is scaled to controls: 0 for no effect and ±100 for the full control effect; nearly all actives have a fitted effect of over 70% in size. Conditions: recombinant CLK4, ADP-Glo luminescence; series mostly up to 80 µM. The essentials: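 Compounds are pin-transferred onto substrate mix (100 uM RS peptide, 1 uM ATP), then 25 nM Clk4 is added. After 1 hr at room temperature, ADP-Glo reagent runs 45 min, detection reagent 30 min, then luminescence is read.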

For assay [12] the target is unchanged. As to the kind of experiment: qHTS Assay for Inhibitors of CDC-like Kinase 4 (ADP-FP Assay) (AID 1795).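 Also: recombinant human CLK4 phosphorylating RS repeat peptide at 1 µM ATP; % is scaled to controls: 0 for no effect and ±100 for the full control effect; nearly all actives have a fitted effect of over 60% in size.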 Conditions: Transcreener ADP fluorescence polarization; series mostly up to 50 µM. The method, boiled down:
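Recombinant Clk4 (6.25 nM) phosphorylated 100 uM RS repeat peptide with 1 uM ATP in 25 mM Tris pH 7.5, 10 mM MgCl2, 0.5 mM EGTA, 2.5 mM DTT, 0.01% Triton X-100 for 1 h. ADP was detected by Transcreener ADP2 competitive fluorescence polarization after 30 min at room temperature.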

Assay [13] concerns the target Ubiquitin carboxyl-terminal hydrolase 1 (Homo sapiens) (UniProt O94782). Description: Inhibitors of USP1/UAF1: Pilot qHTS (AID 504865).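 Also: rhodamine fluorescence freed from ubiquitin-rhodamine substrate followed over time; top concentration of the series differs between compounds; % is scaled to controls: 0 for no effect and ±100 for the full control effect; nearly all actives have a fitted effect of over 35% in size.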 Conditions: purified USP1/UAF1, Ub-rhodamine cleavage fluorescence; series mostly up to 54.9 µM. The method, boiled down:
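USP1/UAF1 complex at 1 nM preincubated 15 min at room temperature with compound, then Ub-Rho substrate added at 150 nM final. Fluorescence (480/540 nm) read kinetically in 50 mM HEPES pH 7.8, 0.5 mM EDTA, 1 mM TCEP, 0.1 mg/ml BSA, 0.01% Tween-20.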

A short description of assay [14]: Primary qHTS for small molecule stabilizers of the endoplasmic reticulum resident proteome: Secreted ER Calcium Modulated Protein (SERCaMP) assay (AID 1508630). Also: % is scaled to controls: 0 for no effect and ±100 for the full control effect. Conditions: SH-SY5Y GLuc-SERCaMP (Gaussia luciferase released on ER calcium loss) secretion, thapsigargin, luminescence; series mostly up to 38.4 µM. The method, boiled down: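 The SH-SY5Y reporter protocol was run at 3 concentrations up to 38.3 uM (primary) or 11 concentrations (follow-up): 16 h compound, 100 nM thapsigargin for 4 h, then extracellular luciferase luminescence.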

Assay [15] has as its target Cytochrome P450 1A2 (Homo sapiens) (UniProt P05177). Description: p450-cyp1a2 (AID 410; calls by dose curve; also: potency is read from the fitted curve at half-maximal effect). Conditions: recombinant CYP1A2, luciferin-ME demethylation, luminescence; series mostly up to 57 µM. The method, boiled down:
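O-Demethylation of luciferin 6' methyl ether by human CYP1A2 is monitored as luciferase luminescence. Substrate sits at Km (100uM); enzyme is 20nM. Values are scaled to 57 uM furafylline as maximal inhibition.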

The target of assay [16] is Cytochrome P450 3A4 (Homo sapiens) (UniProt P08684). Description: qHTS Assay for Inhibitors and Substrates of Cytochrome P450 3A4 (AID 884). Also: potency is read from the fitted curve at half-maximal effect; nearly all actives have a fitted effect of over 50% in size. Conditions: recombinant CYP3A4, Luciferin-PPXE luminescence; series mostly up to 57.1 µM. The essentials:
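Luminescent readout of luciferin produced by CYP3A4 (20 nM) dealkylation of Luciferin-PPXE, 25 uM (its KM). NADPH-driven reaction ran 60 min at RT after 10 min compound preincubation; data scaled to 57 uM ketoconazole as 100% inhibition.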

Assay [17] has the same target. As to the kind of experiment: qHTS Assay for Activators of Cytochrome P450 3A4 (AID 885). Also: nearly all actives have a fitted effect of over 65% in size. Conditions: recombinant CYP3A4, Luciferin-PPXE luminescence, 60 min; series mostly up to 57.1 µM. The method, boiled down:
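CYP3A4 activity: Luciferin-PPXE O-dealkylation, 25uM substrate, 200mM KPO4, RT throughout. Read-out is luciferase luminescence; higher values reflect activation.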

Assay [18] deals with Cytochrome P450 2C19 (Homo sapiens) (UniProt P33261). As to the kind of experiment: qHTS Assay for Inhibitors and Substrates of Cytochrome P450 2C19 (AID 899). Also: potency is read from the fitted curve at half-maximal effect; nearly all actives have a fitted effect of over 60% in size. Conditions: recombinant CYP2C19, luciferin-H EGE luminescence; series mostly up to 57.1 µM. The method, boiled down:
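Signal comes from luciferase acting on luciferin released by CYP2C19-mediated hydroxylation of Luciferin-H EGE, 10uM (KM). Assay mix: 5nM enzyme, 50mM KPO4; 60 min at 37C with NADPH regeneration. Data normalized against 57uM ketoconazole.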

The mark [19] stands for this setting: measured here: cell count channel max response.
Setting [20] is: measured here: lipid channel max response.

3',5'-cyclic-AMP phosphodiesterase 4B (Homo sapiens), sequence (Q07343 whole entry, looked up): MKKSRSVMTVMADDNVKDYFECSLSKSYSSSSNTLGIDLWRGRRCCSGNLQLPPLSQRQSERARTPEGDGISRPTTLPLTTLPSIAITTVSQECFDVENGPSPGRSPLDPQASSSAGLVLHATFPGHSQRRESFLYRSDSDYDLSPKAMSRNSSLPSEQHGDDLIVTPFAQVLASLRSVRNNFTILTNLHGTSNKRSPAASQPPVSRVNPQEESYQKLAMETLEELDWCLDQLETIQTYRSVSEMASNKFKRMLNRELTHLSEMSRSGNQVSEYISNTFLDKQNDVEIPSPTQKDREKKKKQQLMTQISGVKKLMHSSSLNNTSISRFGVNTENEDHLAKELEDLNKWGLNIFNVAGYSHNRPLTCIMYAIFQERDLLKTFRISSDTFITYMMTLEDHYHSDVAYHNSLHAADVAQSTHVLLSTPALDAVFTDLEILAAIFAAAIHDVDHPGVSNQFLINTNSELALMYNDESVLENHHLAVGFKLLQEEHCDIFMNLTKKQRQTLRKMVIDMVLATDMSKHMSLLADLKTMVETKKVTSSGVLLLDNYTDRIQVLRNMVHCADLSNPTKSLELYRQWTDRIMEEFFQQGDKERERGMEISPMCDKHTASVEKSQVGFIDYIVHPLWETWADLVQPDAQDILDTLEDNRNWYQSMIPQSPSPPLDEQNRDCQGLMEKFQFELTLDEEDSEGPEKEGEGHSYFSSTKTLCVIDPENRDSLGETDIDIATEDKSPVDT
Lysosomal acid glucosylceramidase (Homo sapiens), sequence (P04062 whole entry, looked up): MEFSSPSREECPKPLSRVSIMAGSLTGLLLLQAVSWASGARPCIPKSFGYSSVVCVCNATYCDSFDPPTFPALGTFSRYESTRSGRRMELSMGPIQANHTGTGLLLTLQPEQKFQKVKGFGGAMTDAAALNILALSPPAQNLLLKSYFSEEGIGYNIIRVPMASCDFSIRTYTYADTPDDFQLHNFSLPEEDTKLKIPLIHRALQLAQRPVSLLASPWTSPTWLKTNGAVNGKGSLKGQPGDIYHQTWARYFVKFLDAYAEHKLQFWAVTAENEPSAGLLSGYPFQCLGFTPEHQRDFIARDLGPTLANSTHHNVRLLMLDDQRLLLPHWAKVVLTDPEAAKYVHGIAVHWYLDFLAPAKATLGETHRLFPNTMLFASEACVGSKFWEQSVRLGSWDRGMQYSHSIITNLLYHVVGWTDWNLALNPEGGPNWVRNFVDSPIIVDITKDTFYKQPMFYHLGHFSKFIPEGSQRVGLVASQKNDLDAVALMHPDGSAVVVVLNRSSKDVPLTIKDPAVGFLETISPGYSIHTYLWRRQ
Ubiquitin carboxyl-terminal hydrolase 1 (Homo sapiens), sequence (O94782 whole entry, looked up): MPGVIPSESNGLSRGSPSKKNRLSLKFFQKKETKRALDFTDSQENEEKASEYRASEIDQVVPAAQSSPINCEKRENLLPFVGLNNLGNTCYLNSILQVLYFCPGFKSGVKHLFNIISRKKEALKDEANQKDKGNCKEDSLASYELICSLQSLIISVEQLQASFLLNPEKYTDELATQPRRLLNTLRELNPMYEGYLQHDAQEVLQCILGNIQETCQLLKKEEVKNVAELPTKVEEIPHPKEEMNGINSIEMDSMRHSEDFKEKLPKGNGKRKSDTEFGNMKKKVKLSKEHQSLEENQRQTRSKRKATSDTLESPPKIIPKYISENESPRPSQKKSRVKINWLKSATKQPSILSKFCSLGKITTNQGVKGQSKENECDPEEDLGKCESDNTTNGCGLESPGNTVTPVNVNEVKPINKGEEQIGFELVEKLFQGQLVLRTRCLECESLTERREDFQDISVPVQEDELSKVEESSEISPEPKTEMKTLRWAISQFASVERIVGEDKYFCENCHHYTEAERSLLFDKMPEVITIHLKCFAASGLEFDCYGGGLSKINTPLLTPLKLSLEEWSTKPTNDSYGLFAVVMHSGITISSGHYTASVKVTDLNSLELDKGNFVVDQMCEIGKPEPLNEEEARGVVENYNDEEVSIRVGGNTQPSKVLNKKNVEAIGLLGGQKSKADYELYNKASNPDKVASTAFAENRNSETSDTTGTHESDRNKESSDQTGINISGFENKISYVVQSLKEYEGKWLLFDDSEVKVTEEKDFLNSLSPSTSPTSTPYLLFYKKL
Dual specificity protein kinase CLK4 (Homo sapiens), sequence (Q9HAZ1 whole entry, looked up): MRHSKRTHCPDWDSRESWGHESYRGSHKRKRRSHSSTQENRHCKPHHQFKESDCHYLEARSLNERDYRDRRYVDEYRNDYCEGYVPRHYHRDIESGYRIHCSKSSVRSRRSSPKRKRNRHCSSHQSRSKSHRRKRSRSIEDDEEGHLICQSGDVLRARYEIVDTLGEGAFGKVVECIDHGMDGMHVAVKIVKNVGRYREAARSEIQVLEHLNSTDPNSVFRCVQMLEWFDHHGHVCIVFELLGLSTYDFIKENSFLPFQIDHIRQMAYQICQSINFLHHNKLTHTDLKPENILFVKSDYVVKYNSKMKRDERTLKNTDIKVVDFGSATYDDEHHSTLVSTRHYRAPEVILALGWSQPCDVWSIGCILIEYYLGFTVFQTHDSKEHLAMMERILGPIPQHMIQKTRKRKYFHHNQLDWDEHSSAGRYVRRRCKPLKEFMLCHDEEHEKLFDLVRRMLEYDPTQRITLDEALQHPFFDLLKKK
Glucocorticoid receptor (Homo sapiens), sequence (P04150 whole entry, looked up, the tested form may be a part): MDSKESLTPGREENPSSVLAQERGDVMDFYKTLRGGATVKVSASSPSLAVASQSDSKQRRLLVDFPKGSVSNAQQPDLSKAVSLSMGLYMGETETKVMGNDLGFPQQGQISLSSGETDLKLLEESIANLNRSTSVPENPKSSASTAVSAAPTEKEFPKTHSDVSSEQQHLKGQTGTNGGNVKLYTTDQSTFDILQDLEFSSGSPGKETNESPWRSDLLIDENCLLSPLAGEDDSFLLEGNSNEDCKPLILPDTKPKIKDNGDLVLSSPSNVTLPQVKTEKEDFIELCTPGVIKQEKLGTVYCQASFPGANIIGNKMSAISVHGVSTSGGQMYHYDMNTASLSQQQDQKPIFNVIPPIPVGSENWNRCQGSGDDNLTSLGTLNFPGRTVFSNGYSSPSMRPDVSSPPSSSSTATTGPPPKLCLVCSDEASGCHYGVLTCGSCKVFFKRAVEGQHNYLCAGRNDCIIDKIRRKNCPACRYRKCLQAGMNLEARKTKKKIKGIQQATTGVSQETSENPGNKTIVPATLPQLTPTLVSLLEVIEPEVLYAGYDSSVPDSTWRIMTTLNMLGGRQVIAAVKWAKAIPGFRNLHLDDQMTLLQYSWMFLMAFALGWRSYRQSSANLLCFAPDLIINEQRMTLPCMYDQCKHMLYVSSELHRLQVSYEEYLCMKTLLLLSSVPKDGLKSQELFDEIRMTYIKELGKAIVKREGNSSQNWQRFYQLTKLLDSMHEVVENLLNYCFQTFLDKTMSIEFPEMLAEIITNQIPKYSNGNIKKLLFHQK
Cytochrome P450 3A4 (Homo sapiens), sequence (P08684 whole entry, looked up): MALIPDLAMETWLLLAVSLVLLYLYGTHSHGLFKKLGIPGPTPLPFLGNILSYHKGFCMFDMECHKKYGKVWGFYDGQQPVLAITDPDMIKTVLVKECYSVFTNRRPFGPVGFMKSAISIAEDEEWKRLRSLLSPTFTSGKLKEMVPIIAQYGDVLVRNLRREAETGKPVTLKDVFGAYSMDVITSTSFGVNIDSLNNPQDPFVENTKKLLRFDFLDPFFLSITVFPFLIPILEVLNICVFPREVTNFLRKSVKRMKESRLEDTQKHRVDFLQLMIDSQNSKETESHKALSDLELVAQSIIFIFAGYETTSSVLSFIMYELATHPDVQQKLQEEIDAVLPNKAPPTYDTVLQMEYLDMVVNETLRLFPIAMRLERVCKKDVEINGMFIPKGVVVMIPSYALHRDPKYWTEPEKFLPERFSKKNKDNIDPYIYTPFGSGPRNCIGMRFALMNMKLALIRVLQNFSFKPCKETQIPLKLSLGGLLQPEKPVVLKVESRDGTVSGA
Cytochrome P450 1A2 (Homo sapiens), sequence (P05177 whole entry, looked up): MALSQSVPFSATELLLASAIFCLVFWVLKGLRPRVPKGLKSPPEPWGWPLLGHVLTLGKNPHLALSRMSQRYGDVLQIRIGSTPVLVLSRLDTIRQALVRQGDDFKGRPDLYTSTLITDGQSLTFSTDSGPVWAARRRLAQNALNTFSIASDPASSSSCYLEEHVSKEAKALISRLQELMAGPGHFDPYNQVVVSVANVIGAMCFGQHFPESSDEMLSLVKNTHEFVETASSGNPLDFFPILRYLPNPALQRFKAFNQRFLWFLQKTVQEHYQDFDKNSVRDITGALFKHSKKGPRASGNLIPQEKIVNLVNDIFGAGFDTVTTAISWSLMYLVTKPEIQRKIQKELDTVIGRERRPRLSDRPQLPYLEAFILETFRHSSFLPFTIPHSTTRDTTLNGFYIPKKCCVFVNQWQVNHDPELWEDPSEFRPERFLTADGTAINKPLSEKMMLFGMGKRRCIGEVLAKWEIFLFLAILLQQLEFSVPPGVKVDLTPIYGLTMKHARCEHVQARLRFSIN
Cytochrome P450 2C19 (Homo sapiens), sequence (P33261 whole entry, looked up): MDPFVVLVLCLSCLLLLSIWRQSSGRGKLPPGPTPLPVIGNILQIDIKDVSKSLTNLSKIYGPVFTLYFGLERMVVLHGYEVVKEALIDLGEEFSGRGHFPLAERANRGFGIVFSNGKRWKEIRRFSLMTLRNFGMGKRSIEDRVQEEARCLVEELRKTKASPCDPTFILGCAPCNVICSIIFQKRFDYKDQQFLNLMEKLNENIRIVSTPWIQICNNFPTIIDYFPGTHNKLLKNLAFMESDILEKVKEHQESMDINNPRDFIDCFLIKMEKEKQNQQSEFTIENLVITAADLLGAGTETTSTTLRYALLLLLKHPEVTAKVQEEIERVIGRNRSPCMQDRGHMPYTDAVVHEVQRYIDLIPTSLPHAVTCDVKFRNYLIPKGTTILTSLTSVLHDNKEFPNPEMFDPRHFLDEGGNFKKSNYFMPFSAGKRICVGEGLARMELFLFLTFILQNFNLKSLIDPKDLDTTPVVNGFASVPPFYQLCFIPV

For the compound `COc1ccc(Oc2ncc3nc(-c4ccc(Cl)cc4)c(=O)n(C[C@H]4CCCO4)c3n2)cc1`, the Potency in assay [1] is > 11.4 µM (inactive); in [5], > 9.22 µM (inactive); in assay [6], > 46 µM (inactive); in [9] it was 28.2 µM (active). Also, the activity change, negative = inhibition in assay [2] was -19.3% (inactive); in assay [3] it was -18.6% (inactive). Besides, in assay [4], the activity, negative = inhibition was -13.9% (inactive). The result in assay [7] was inactive. Further, the Potency entry in [8], in assay [10], in assay [11], in assay [12], in assay [13] and in assay [14] was “inactive” in each case. Further, the max response was -25.3% in assay [9] (setting [19]) and -85.4% in assay [9] (setting [20]).

On to `COCCn1c(=O)cnc2cnc(N3CCN(C)CC3)nc21`, for which the Potency in assay [1] was > 11.4 µM (inactive); in assay [5], > 9.22 µM (inactive); in [6] it was > 46 µM (inactive). The activity change, negative = inhibition is -13.3% (inactive) in assay [2], -29.3% (inactive) in assay [3] and 0.388% (inactive) in [9]. For the same compound, in assay [4], the activity, negative = inhibition is -12.7% (inactive). In addition, the compound was classed as inactive in [7]. For the same compound, the Potency result in [8], in assay [10], in assay [11], in assay [12], in assay [13] and in assay [14] was “inactive” in each case. Besides, the max response stood at 4.53% in [9] (setting [19]) and 3.72% in assay [9] (setting [20]).

Regarding `CN(Cc1ccco1)c1ncncc1-c1ccccc1Cl`, the Potency in [1] was > 11.4 µM (inactive); in assay [15] it was 25.1 µM (active); in assay [5], > 46 µM (inactive); in [6], > 46 µM (inactive); in assay [16], 0.501 µM (active); in assay [18], 0.794 µM (active). In addition, the activity change, negative = inhibition in [2] was 23.7% (inactive); in assay [9], 7.31% (inactive). Besides, in assay [4], the activity, negative = inhibition is 3.72% (inactive). Moreover, the call in assay [7] was inactive. For the same compound, the Potency entry in [8], in [17], in assay [10], in assay [11], in assay [12] and in assay [13] was “inactive” each time. Besides, the Potency entry in [14] was “inactive”. The max response in assay [9] (setting [19]) stood at 14.4%; in assay [9] (setting [20]), 19.6%.

For `Cc1nc2cnc(N(C)C)nc2n(C[C@H]2CCCO2)c1=O`, the Potency in assay [1] was > 11.4 µM (inactive); in assay [5] it was > 9.22 µM (inactive); in assay [6], > 46 µM (inactive). Further, the activity change, negative = inhibition was -5.35% (inactive) in assay [2], -4.67% (inactive) in [3] and 2.86% (inactive) in assay [9]. The activity, negative = inhibition in assay [4] was -0.622% (inactive). The compound was classed as inactive in [7]. Also, the max response in assay [9] (setting [19]) came out at 10.5%; in assay [9] (setting [20]) it was 13.4%. Besides, the Potency result in assay [10], in [11], in assay [12], in assay [13] and in [14] was “inactive” throughout.

On to `CN(C)C(=O)c1ccc(-c2cncnc2NC2CCNCC2)cc1`, for which the Potency is > 11.4 µM (inactive) in assay [1], > 46 µM (inactive) in [5] and > 46 µM (inactive) in assay [6]. Moreover, the activity change, negative = inhibition in assay [2] is 7.68% (inactive); in assay [3] it was 9.18% (inactive); in assay [9] it was 3.5% (inactive). For the same compound, the activity, negative = inhibition in assay [4] was 15.4% (inactive). Besides, the compound was called inactive in assay [7]. Further, the Potency result in [8], in assay [10], in [11], in assay [12], in [13] and in assay [14] was “inactive” in each case. Moreover, the max response is 11.8% in [9] (setting [19]) and 12.7% in assay [9] (setting [20]).
